Experimental data: PubChem BioAssay AID1159580 (chemical genetic matrix, 2015)
Several values for one entry are separate records, joined by “and”; a condition that tells them apart may be missing. Equal entries are not always repeated. Hit rate of the full screen: of about 5,500 compounds, about 2,000 (36%) were called active. About 18% were inconclusive and are not listed. Rule as the data show it: active = normalized growth mostly below about 0.91 (no sharp cut-off); inconclusive = no clear call, values can overlap the other calls; inactive = mostly above about 0.92. The list shows a part of the results.

Experiment: chemical genetic growth profiling, strain panel (AID 1159580);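 also: tested at 20 µM; growth read once vehicle control cultures reached saturation at 30 °C; 1 = growth at the plate median or of vehicle wells; lower values mean less growth of the strain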
Details: S. cerevisiae deletion strains, growth OD

Measured: normalized growth

COC(=O)C[C@H]1C2(C)CC34OC5(C)O[C@@]6([C@H](OC(C)=O)C(OC(C)=O)[C@]7(C)C(/C(=C(/O)C(C)C)C(=O)O[C@H]7c7ccoc7)[C@@]6(O5)[C@H](OC(C)=O)[C@@]3(O)C2OC(=O)C(C)C)[C@]14C (stereo partly drawn)
inactive: locus YAL021C, strain ccr4, hits give low values 1.01 | locus YAL026C, strain drs2, hits give low values 0.995 | locus YAL030W, strain snc1, hits give low values 0.997 | locus YBL061C, strain skt5, hits give low values 1.01 | locus YBR009C, strain hhf1, hits give low values 1.01 | locus YBR021W, strain FUR4, hits give low values 1.06 | locus YBR023C, strain chs3, hits give low values 1 | locus YBR171W, strain sec66, hits give low values 0.994 | locus YBR229C, strain ROT2, hits give low values 0.955 | locus YBR231C, strain swc5, hits give low values 1 | locus YBR279W, strain paf1, hits give low values 0.996 | locus YCL011C, strain gbp2, hits give low values 0.989 | locus YCL016C, strain dcc1, hits give low values 1.02 | locus YCL029C, strain bik1, hits give low values 1.01 | locus YCL061C, strain MRC1, hits give low values 1 | locus YCL069W, strain vba3, hits give low values 0.998 | locus YCR088W, strain abp1, hits give low values 0.992 | locus YDL005C, strain med2, hits give low values 0.982 | locus YDL035C, strain GPR1, hits give low values 0.976 | locus YDL040C, strain nat1, hits give low values 0.978 | locus YDL074C, strain BRE1, hits give low values 0.986 | locus YDL101C, strain DUN1, hits give low values 1 | locus YDL134C, strain PPH21, hits give low values 1.02 | locus YDL185W, strain tfp1, hits give low values 0.956 | locus YDL192W, strain arf1, hits give low values 0.986 | locus YDR001C, strain nth1, hits give low values 1 | locus YDR069C, strain doa4, hits give low values 1 | locus YDR101C, strain arx1, hits give low values 1 | locus YDR137W, strain rgp1, hits give low values 0.953 | locus YDR159W, strain sac3, hits give low values 0.975 | locus YDR162C, strain NBP2, hits give low values 0.973 | locus YDR195W, strain ref2 0.959 | locus YDR297W, strain sur2, hits give low values 1.02 | locus YDR318W, strain mcm21, hits give low values 0.994 | locus YDR334W, strain swr1, hits give low values 0.991 | locus YDR335W, strain msn5, hits give low values 0.993 | locus YDR388W, hits give low values 0.994 | locus YDR392W, strain spt3, hits give low values 1.05 | locus YDR502C, strain sam2, hits give low values 1.03 | locus YEL003W, strain gim4, hits give low values 0.995 | locus YEL037C, strain rad23, hits give low values 0.997 | locus YEL061C, strain CIN8 (second series), hits give low values 0.994 | locus YEL061C, strain CIN8, hits give low values 1 | locus YER015W, strain faa2, hits give low values 1.01 | locus YER016W, strain bim1, hits give low values 0.981 | locus YER110C, hits give low values 0.992 | locus YER111C, strain swi4, hits give low values 0.985 | locus YER155C, strain BEM2 (second series), hits give low values 1.01 | locus YER155C, strain BEM2, hits give low values 1.01 | locus YER167W, strain BCK2, hits give low values 0.99 | locus YFR010W, strain ubp6, hits give low values 0.982 | locus YGL078C, strain dbp3, hits give low values 0.98 | locus YGL086W, strain mad1, hits give low values 1.01 | locus YGL167C, strain pmr1, hits give low values 0.995 | locus YGL173C, strain kem1, hits give low values 0.997 | locus YGL227W, strain vid30, hits give low values 0.987 | locus YGL240W, strain doc1, hits give low values 0.975 | locus YGL248W, strain PDE1, hits give low values 0.997 | locus YGL253W, strain hxk2, hits give low values 0.975 | locus YGR078C, strain PAC10, hits give low values 1 | locus YGR135W, strain pre9, hits give low values 1.06 | locus YGR252W, strain gcn5, hits give low values 1.04 | locus YHR013C, strain ard1, hits give low values 1 | locus YHR027C, strain rpn1, hits give low values 1.02 | locus YHR030C, strain SLT2, hits give low values 0.947 | locus YHR079C, strain IRE1 (second series), hits give low values 0.997 | locus YHR079C, strain IRE1, hits give low values 0.983 | locus YHR094C, strain hxt1, hits give low values 0.998 | locus YHR129C, strain ARP1, hits give low values 1 | locus YHR142W, strain chs7, hits give low values 1 | locus YHR200W, strain rpn10, hits give low values 0.996 | locus YIL066C, strain RNR3, hits give low values 0.963 | locus YIL073C, strain SPO22, hits give low values 0.966 | locus YIL125W, strain kgd1, hits give low values 1 | locus YIR030C, strain dcg1, hits give low values 1 | locus YJL092W, strain hpr5, hits give low values 0.997 | locus YJL095W, strain BCK1 (second series), hits give low values 1 | locus YJL095W, strain BCK1, hits give low values 1.02 and 0.966 | locus YJL115W, strain asf1, hits give low values 0.989 | locus YJL129C, strain trk1, hits give low values 0.975 | locus YJL134W, strain LCB3, hits give low values 0.994 | locus YJL154C, strain vps35, hits give low values 1 | locus YJL164C, strain tpk1, hits give low values 1.01 | locus YJL166W, strain qcr8, hits give low values 0.983 | locus YJL168C, strain set2, hits give low values 1.01 | locus YJL187C, strain SWE1 (second series), hits give low values 1.01 | locus YJL187C, strain SWE1, hits give low values 1.01 | locus YJR066W, strain TOR1, hits give low values 0.928 | locus YJR075W, strain HOC1, hits give low values 1.02 | locus YKL009W, strain mrt4, hits give low values 0.979 | locus YKL068W, hits give low values 0.986 | locus YKL160W, strain elf1, hits give low values 1.01 | locus YKR001C, strain vps1, hits give low values 1 | locus YKR026C, strain gcn3, hits give low values 0.995 | locus YKR091W, strain srl3, hits give low values 0.996 | locus YLL001W, strain dnm1, hits give low values 1.02 | locus YLL026W, hits give low values 0.987 | locus YLL041C, strain sdh2, hits give low values 0.988 | locus YLR027C, strain aat2, hits give low values 1 | locus YLR039C, strain RIC1, hits give low values 0.863 | locus YLR058C, strain SHM2, hits give low values 0.987 | locus YLR102C, strain apc9, hits give low values 1 | locus YLR113W, strain HOG1, hits give low values 1.01 | locus YLR221C, strain rsa3, hits give low values 0.992 | locus YLR258W, strain gsy2, hits give low values 1.01 | locus YLR262C, strain YPT6 (second series), hits give low values 0.924 | locus YLR268W, strain sec22, hits give low values 0.986 | locus YLR320W, strain mms22, hits give low values 0.988 | locus YLR342W, strain FKS1, hits give low values 0.996 | locus YLR357W, strain rsc2, hits give low values 0.997 | locus YLR370C, strain arc18, hits give low values 0.99 | locus YLR371W, strain rom2, hits give low values 0.99 | locus YLR384C, strain iki3, hits give low values 0.994 | locus YLR418C, strain cdc73, hits give low values 1.07 | locus YML016C, strain PPZ1, hits give low values 0.995 | locus YML032C, strain rad52, hits give low values 0.982 | locus YML120C, strain ndi1, hits give low values 0.995 | locus YML124C, strain tub3, hits give low values 1.01 | locus YMR058W, strain fet3, hits give low values 1.01 | locus YMR078C, strain ctf18, hits give low values 0.998 | locus YMR125W, strain sto1, hits give low values 1.01 | locus YMR129W, hits give low values 0.997 | locus YMR205C, strain PFK2, hits give low values 0.992 | locus YMR223W, strain ubp8, hits give low values 1.02 | locus YMR231W, strain pep5, hits give low values 0.957 | locus YMR263W, strain SAP30, hits give low values 0.992 | locus YMR307W, strain GAS1, hits give low values 0.926 | locus YNL067W, strain RPL9B, hits give low values 1.02 | locus YNL071W, strain lat1, hits give low values 0.998 | locus YNL153C, strain GIM3, hits give low values 1.02 | locus YNL183C, strain NPR1, hits give low values 0.954 | locus YNL209W, strain ssb2, hits give low values 0.994 | locus YNL233W, strain BNI4, hits give low values 1.04 | locus YNL248C, strain rpa49, hits give low values 0.989 | locus YNL250W, strain rad50, hits give low values 0.987 | locus YNL271C, strain bni1, hits give low values 0.999 | locus YNL298W, strain CLA4, hits give low values 0.994 | locus YNL307C, strain MCK1, hits give low values 1.01 | locus YNL322C, strain KRE1 (second series), hits give low values 0.982 | locus YNR049C, strain mso1, hits give low values 0.994 | locus YNR052C, strain pop2, hits give low values 1.02 | locus YOL012C, strain htz1 1.3 | locus YOL147C, strain pex11, hits give low values 1.01 | locus YOR001W, strain rrp6, hits give low values 0.947 | locus YOR061W, strain CKA2, hits give low values 0.962 | locus YOR069W, strain VPS5, hits give low values 1 | locus YOR070C, strain gyp1, hits give low values 0.987 | locus YOR080W, strain dia2, hits give low values 0.977 | locus YOR083W, strain WHI5, hits give low values 1.02 | locus YOR106W, strain vam3, hits give low values 1.01 | locus YOR136W, strain idh2, hits give low values 1 | locus YOR144C, strain elg1, hits give low values 1 | locus YOR184W, strain ser1, hits give low values 0.987 | locus YOR231W, strain MKK1, hits give low values 0.981 | locus YOR265W, strain rbl2, hits give low values 0.994 | locus YOR270C, strain vph1, hits give low values 0.87 | locus YOR290C, strain snf2, hits give low values 0.979 | locus YOR316C, strain cot1, hits give low values 1.01 | locus YPL051W, strain arl3, hits give low values 0.999 | locus YPL078C, strain atp4, hits give low values 1.01 | locus YPL106C, strain sse1, hits give low values 1.06 | locus YPL240C, strain hsp82, hits give low values 0.99 | locus YPL256C, strain CLN2, hits give low values 0.98 | locus YPR119W, strain clb2, hits give low values 0.997 | locus YPR141C, strain kar3, hits give low values 0.969 | locus YPR163C, strain tif3, hits give low values 1.01 | locus YPR167C, strain met16, hits give low values 0.993 | strain wtn01, hits give low values 1
